# Results: the supplement of paper PMC8728848
# The entries come from a sample that favours the strongest signals as a whole.
# B1: Awp1 (Candida glabrata) (protein)
# chain: MSLITIFAFLIKATLVLSLDILTPTTLTGDQTFNEDVSVVSSLTLNDGSQYLFNNLLQIAPSSASVTANALAAVSVFTFSLPPSSSLSNSGTLIISNSNTGPSTEQHIVITPNVMANTGTITLSLAHTNTDSSSTLIIDPVTFYNTGTINYESIGSETNDPSLTGNILSIGSSGRTLQNLGTINLNAANSYYLLGTITENSGSINVQKGFLYVNALDFIGNTINLSTTTALAFISPVSQVVRVRGVFFGNIIASVGSSGTFSYNTQTGILTVTTNGVYSYDIGCGYNPALMSGQQETLSFQGNPYDTFLVLVNQPIPSDLTCAAVSSSITPSSSVEPSSSVVPSSSVEPSSSVEPSSSVEPSSSVEPSSSVEPSSSVEPSSSVEPSSSVEPSSSVEPSSSVEPSSSVEPSSSVEPSSSVEPSSSVEPSSSVEPSSSVEPSSSVEPSSSVEPSSSVEPSSLIVPSSSVEPSSSVLPSSSVVPSSSVEPSTPPIPSSSVEPSSSVVPSSPAVPSSSVEPSTPPIPSSSVVSASVFDTSSTLPSSPSVPPSSVSPSTISTPSSSAAPSSFCPTCVSSGTPPAPSSSAIVPTSSAGGGNGGDNREPGAAGQPGAAGQPGAAGQPGAAGQPGAAGQPGAAGQPGAAGQPGAAGQPGAAGQPGAAGQPGAGFGVGSEQPTPGAGAGSGSADGNQSGTGSGTGNGQQGSGQAGSGQAGSGQEGSGQAGSGQAGSGQAGSGQAGSGQAGLDNTASGQSEGGQASAMDGDQSGRDGQSNSGSLLQPNAQQGTGSGTGSDIGADQASGESPGQIGDAQPGSGTDQSSGRHSLAAEARTSQSHSLAADARTRSTTRQTSVIAPDTAPGTASGTAPGTAPGTAVVTTFHGCGTVNHKGMINILLALALLVLL
# What was measured:
# Test in all cases: glycan array binding signal (z-score within array); higher = stronger binding
# Settings in all cases: glycan notation: IUPAC condensed, linker removed
# [1] = molecular target: Fuc(a1-2)Gal(b1-3)GalNAc(b1-3)Gal(a1-4)Gal(b1-4)Glc
# Outline: (§1)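 The binding signal is a Z-score computed within each array and averaged over linkers. Arrays of the same protein sequence at different concentrations or buffers were also averaged together. Data originate from 3228 arrays in the Consortium for Functional Glycomics database, kept only where the protein sequence was available.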
# [2] = molecular target: Fuc(a1-2)Gal(b1-3)GlcNAc(b1-2)Man(a1-3)[Fuc(a1-2)Gal(b1-3)GlcNAc(b1-2)Man(a1-6)]Man(b1-4)GlcNAc(b1-4)GlcNAc
# Outline: as §1
# [3] = molecular target: Fuc(a1-2)Gal(b1-3)GlcNAc(b1-3)Gal(b1-4)Glc
# Outline: as §1
# [4] = molecular target: Fuc(a1-2)Gal(b1-3)GlcNAc(b1-3)GalNAc
# Outline: as §1
# [5] = molecular target: Fuc(a1-2)Gal(b1-3)[Fuc(a1-4)]GlcNAc
# Outline: as §1
# [6] = molecular target: Fuc(a1-2)Gal(b1-3)[Fuc(a1-4)]GlcNAc(b1-3)[Gal(b1-4)GlcNAc(b1-6)]Gal(b1-4)Glc
# Outline: as §1
# [7] = molecular target: Fuc(a1-2)Gal(b1-4)GlcNAc(b1-3)Gal(b1-4)GlcNAc(b1-3)Gal(b1-4)GlcNAc
# Outline: as §1
# [8] = molecular target: Fuc(a1-2)Gal(b1-4)[Fuc(a1-3)]GlcNAc(b1-3)[Neu5Ac(a2-6)Gal(b1-4)GlcNAc(b1-6)]Gal(b1-4)Glc
# Outline: as §1
# [9] = molecular target: Fuc(a1-2)Gal3S(b1-4)GlcNAc
# Outline: as §1
# [10] = molecular target: Fuc(a1-2)[Gal(a1-3)]Gal(b1-3)GalNAc(b1-3)Gal(a1-4)Gal(b1-4)Glc
# Outline: as §1
# [11] = molecular target: Fuc(a1-2)[Gal(a1-3)]Gal(b1-3)GlcNAc
# Outline: as §1
# [12] = molecular target: Fuc(a1-2)[Gal(a1-3)]Gal(b1-4)GlcNAc(b1-3)GalNAc
# Outline: as §1
# [13] = molecular target: Fuc(a1-2)[GalNAc(a1-3)]Gal(b1-3)GalNAc(b1-3)Gal(a1-4)Gal(b1-4)Glc
# Outline: as §1
# [14] = molecular target: Fuc(a1-2)[GalNAc(a1-3)]Gal(b1-4)[Fuc(a1-3)]GlcNAc
# Outline: as §1
# [15] = molecular target: Fuc(a1-3)[Gal(b1-4)]GlcNAc(b1-2)Man(a1-3)[Fuc(a1-3)[Gal(b1-4)]GlcNAc(b1-2)Man(a1-6)]Man(b1-4)GlcNAc(b1-4)[Fuc(a1-6)]GlcNAc
# Outline: as §1
# [16] = molecular target: Gal(a1-4)Gal(b1-4)Glc
# Outline: as §1
# [17] = molecular target: Gal(a1-4)Gal(b1-4)GlcNAc
# Outline: as §1
# [18] = molecular target: Gal(a1-4)Gal(b1-4)GlcNAc(b1-3)Gal(b1-4)Glc
# Outline: as §1
# [19] = molecular target: Gal(b1-2)Gal
# Outline: as §1
# [20] = molecular target: Gal(b1-3)GalNAc(a1-3)[Fuc(a1-2)]Gal(b1-4)Glc
# Outline: as §1
# [21] = molecular target: Gal(b1-3)GalNAc(b1-4)[Neu5Ac(a2-3)]Gal(b1-4)Glc
# Outline: as §1
# [22] = molecular target: Gal(b1-3)GlcNAc(b1-2)[Gal(b1-3)GlcNAc(b1-6)]Man(a1-6)[Gal(b1-3)GlcNAc(b1-2)Man(a1-3)]Man(b1-4)GlcNAc(b1-4)GlcNAc
# Outline: as §1
# [23] = molecular target: Gal(b1-3)GlcNAc(b1-3)Gal(b1-4)GlcNAc(b1-6)[Gal(b1-3)GlcNAc(b1-3)]Gal(b1-4)Glc
# Outline: as §1
# [24] = molecular target: Gal(b1-3)[Neu5Ac(a2-6)]GalNAc
# Outline: as §1
# [25] = molecular target: Gal(b1-4)GlcNAc(a1-6)Gal(b1-4)GlcNAc
# Outline: as §1
# [26] = molecular target: Gal(b1-4)GlcNAc(b1-2)Man(a1-6)[GlcNAc(b1-2)Man(a1-3)]Man(b1-4)GlcNAc(b1-4)GlcNAc
# Outline: as §1
# [27] = molecular target: Gal(b1-4)GlcNAc(b1-2)[Gal(b1-4)GlcNAc(b1-4)]Man(a1-3)[Gal(b1-4)GlcNAc(b1-2)Man(a1-6)]Man(b1-4)GlcNAc(b1-4)GlcNAc
# Outline: as §1
# [28] = molecular target: Gal(b1-4)GlcNAc(b1-2)[Gal(b1-4)GlcNAc(b1-4)]Man(a1-3)[GlcNAc(b1-4)][Gal(b1-4)GlcNAc(b1-2)Man(a1-6)]Man(b1-4)GlcNAc(b1-4)GlcNAc
# Outline: as §1
# [29] = molecular target: Gal(b1-4)GlcNAc(b1-3)Gal(b1-4)GlcNAc(b1-3)Gal(b1-4)GlcNAc(b1-3)Gal(b1-4)GlcNAc(b1-2)Man(a1-3)[Gal(b1-4)GlcNAc(b1-3)Gal(b1-4)GlcNAc(b1-3)Gal(b1-4)GlcNAc(b1-3)Gal(b1-4)GlcNAc(b1-2)Man(a1-6)]Man(b1-4)GlcNAc(b1-4)[Fuc(a1-6)]GlcNAc
# Outline: as §1
# [30] = molecular target: Gal(b1-4)GlcNAc(b1-3)Gal(b1-4)GlcNAc(b1-6)[Gal(b1-3)]GalNAc
# Outline: as §1
binder,measurement,setting,value
B1,glycan array binding signal (z-score),[1],-0.191
same,glycan array binding signal (z-score),[2],3.11
same,glycan array binding signal (z-score),[3],-0.568
same,glycan array binding signal (z-score),[4],-0.915
same,glycan array binding signal (z-score),[5],0.456
same,glycan array binding signal (z-score),[6],2.29
same,glycan array binding signal (z-score),[7],0.341
same,glycan array binding signal (z-score),[8],0.4
same,glycan array binding signal (z-score),[9],0.168
same,glycan array binding signal (z-score),[10],-0.456
same,glycan array binding signal (z-score),[11],-0.399
same,glycan array binding signal (z-score),[12],-1.3
same,glycan array binding signal (z-score),[13],0.017
same,glycan array binding signal (z-score),[14],-1.15
same,glycan array binding signal (z-score),[15],2.28
same,glycan array binding signal (z-score),[16],2.6
same,glycan array binding signal (z-score),[17],1.02
same,glycan array binding signal (z-score),[18],0.176
same,glycan array binding signal (z-score),[19],-1.15
same,glycan array binding signal (z-score),[20],3.43
same,glycan array binding signal (z-score),[21],-0.686
same,glycan array binding signal (z-score),[22],2.35
same,glycan array binding signal (z-score),[23],2.29
same,glycan array binding signal (z-score),[24],-0.433
same,glycan array binding signal (z-score),[25],3
same,glycan array binding signal (z-score),[26],0.086
same,glycan array binding signal (z-score),[27],-0.236
same,glycan array binding signal (z-score),[28],-0.307
same,glycan array binding signal (z-score),[29],2.42
same,glycan array binding signal (z-score),[30],0.7
